NS1 function inh = qHTS Assay for Inhibitors of Influenza NS1 Protein Function; hit rate 0.4% among 270,000; Potency, µM (series often up to 46.1 µM), for the others: at the top dose activity, positive = more growth; AID 2326, 2010; calls by dose curve; further: potency means the concentration at half of the fitted maximal effect; actives are rising curves; nearly all actives have a fitted effect of over 50% in size
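Recovery from NS1-induced slow growth read by OD600 in budding yeast switched to galactose assay medium (pH 6.0, -URA) at 1:100 dilution. Compound 23 nl per well; the matching strain lacking NS1 serves as control.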
LmPK inh = qHTS Assay for Inhibitors of Leishmania Mexicana Pyruvate Kinase (LmPK) | Potency, µM (highest dose often 57.5 µM), for the others: at the highest dose activity change, negative = inhibition, hits mostly inhibitors | hit rate 0.37% among 290,000 | Q27686 | purified LmPK, Kinase-Glo ATP luminescence, 1 h; further: potency means the concentration at half of the fitted maximal effect; on the % scale 0 is the no-effect control and ±100 the full control effect
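Purified LmPK (0.1 nM) with 0.5 mM PEP and 0.1 mM ADP in imidazole buffer pH 7.2 with MgCl2/KCl, 1 h at room temperature. ATP formed was read by luciferase luminescence and normalized to no-enzyme and uninhibited controls.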
Giardia FBPA inh-1 = qHTS Assay for Inhibitors of Fructose-1,6-bisphosphate Aldolase from Giardia Lamblia; A8B2U2; purified Giardia FBPA; Potency, µM (highest dose often 59.6 µM), for the others: at the highest dose activity, negative = inhibition, most hits filed as inhibitors; hit rate 0.71% among 290,000; further: potency means the concentration at half of the fitted maximal effect; on the % scale 0 is the no-effect control and ±100 the full control effect; nearly all actives have a fitted effect of over 55% in size
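40 nM FBPA preincubated 10 min at RT with compound (up to 57.5 uM final), then substrate plus GAPDH/TPI/NAD/arsenate coupling and diaphorase/resazurin added. Fluorescence read after 20 min at RT, 525/598 nm.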
Shiga inhibitor = A qHTS for Small Molecule Inhibitors of Shiga Toxin; Vero cells, Shiga toxin protein synthesis inhibition reporter; hit rate 9.2% among 290,000; AID 2315, 2010; inhibition, % at 38.7 µM; in the data active means inhibition mostly above about 28%, no sharp cut-off; inactive means mostly below about 43%; further: 0% is about no effect
Cycloheximide cs = Cycloheximide Counterscreen for Small Molecule Inhibitors of Shiga Toxin; cell reporter, cycloheximide protein synthesis inhibition counterscreen; max response, %; hit rate 12% among 300,000; in the data active means max response mostly above about 13%, no sharp cut-off; inactive means mostly below about 14%; further: read at 38.3 µM for the half of the compounds with a filed dose; 0% is about no effect
Giardia growth = qHTS Assay for Inhibitors of Fructose-1,6-bisphosphate Aldolase from Giardia Lamblia: Giardia lamblia growth inhibition | shares compounds with Giardia FBPA inh-1 | Giardia lamblia trophozoite growth inhibition | Potency, µM (series often up to 57.5 µM), for inactives: at the highest dose activity change, negative = inhibition, usual class: inhibitors | hit rate 5% among 1,500 | AID 2785, 2010;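 further: potency means the concentration at half of the fitted maximal effect; trophozoites exposed to compound for 48 h at 37 °C; on the % scale 0 is the no-effect control and ±100 the full control effect; nearly all actives have a fitted effect of over 70% in size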
Mammal cell tox = qHTS Assay for Inhibitors of Fructose-1,6-bisphosphate Aldolase from Giardia Lamblia: Mammalian cellular toxicity. mammalian cell viability counter-screen, qHTS. Potency, µM (doses to about 57.5 µM), for inactives: at the top dose viability change, negative = toxicity, actives largely listed as inhibitors. hit rate 4% among 1,500. shares compounds with Giardia FBPA inh-1. AID 2786, 2010;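 further: Chinese hamster ovary cells used as mammalian cytotoxicity surrogate; viability measured as cellular ATP by luminescence; potency means the concentration at half of the fitted maximal effect; compound exposure lasted 48 h before reading; on the % scale 0 is the no-effect control and ±100 the full control effect; nearly all actives have a fitted effect of over 60% in size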
Giardia FBPA inh-2 = qHTS Assay for Inhibitors of Fructose-1,6-bisphosphate Aldolase from Giardia Lamblia: Primary screen confirmation; Potency, µM (titrated, usually from 57.5 µM), inactives show at the highest dose activity change, negative = inhibition, hits mostly inhibitors; purified Giardia aldolase enzyme activity, qHTS; hit rate 5% among 1,500; shares compounds with Giardia FBPA inh-1; AID 2787, 2010; further: potency means the concentration at half of the fitted maximal effect; on the % scale 0 is the no-effect control and ±100 the full control effect; nearly all actives have a fitted effect of over 45% in size
Rabbit aldolase = qHTS Assay for Inhibitors of Fructose-1,6-bisphosphate Aldolase from Giardia Lamblia: Rabbit FBPA Selectivity; shares compounds with Giardia FBPA inh-1; Rabbit muscle FBPA enzyme inhibition, selectivity counter-screen; Potency, µM (titrated, usually from 57.5 µM), for inactives: top-dose activity, negative = inhibition, actives largely listed as inhibitors; hit rate 4% among 1,500; AID 2794, 2010; further: potency means the concentration at half of the fitted maximal effect; on the % scale 0 is the no-effect control and ±100 the full control effect; nearly all actives have a fitted effect of over 60% in size
Target sequence (P00883 whole entry, looked up): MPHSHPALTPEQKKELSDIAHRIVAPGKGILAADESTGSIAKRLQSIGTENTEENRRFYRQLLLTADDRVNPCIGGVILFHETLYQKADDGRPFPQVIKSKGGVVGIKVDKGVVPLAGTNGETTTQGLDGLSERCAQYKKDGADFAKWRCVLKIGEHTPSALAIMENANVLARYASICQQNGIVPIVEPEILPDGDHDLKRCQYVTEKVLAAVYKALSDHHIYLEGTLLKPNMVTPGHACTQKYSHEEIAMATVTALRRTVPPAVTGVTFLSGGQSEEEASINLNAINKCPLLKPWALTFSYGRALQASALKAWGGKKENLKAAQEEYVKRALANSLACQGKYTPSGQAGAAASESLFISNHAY
GAPDH counter = qHTS Assay for Inhibitors of Fructose-1,6-bisphosphate Aldolase from Giardia Lamblia: Coupling assay counterscreen confirmation | shares compounds with Giardia FBPA inh-1 | GAPDH coupling enzyme counterscreen, biochemical, qHTS | Potency, µM (highest dose often 57.5 µM), without a hit: at the top dose activity change, negative = inhibition, actives largely listed as inhibitors | hit rate 6% among 1,500; further: potency means the concentration at half of the fitted maximal effect; on the % scale 0 is the no-effect control and ±100 the full control effect; nearly all actives have a fitted effect of over 55% in size
* marks the source's active call; other numbers are inactive results; ? = inconclusive; · = no result shown; [ ] = another dose, or the depositor's remark. Most compounds without a hit are left out; they make up all but 14% or so of the library. Unless noted, the call rests on the fitted dose curve; in most records, active means well fitted curve in the direction sought with a large enough effect; inconclusive means small, poorly fitted or top-dose-only effect, or another doubt; inactive means no such curve, though single readings can be large; an effect the other way counts as inactive or inconclusive.

SMILES | NS1 function inh | LmPK inh | Giardia FBPA inh-1 | Shiga inhibitor | Cycloheximide cs | Giardia growth | Mammal cell tox | Giardia FBPA inh-2 | Rabbit aldolase | GAPDH counter
COC(=O)c1ccc(/C=C/c2ccc3cccc(OC)c3n2)cc1 | -4% | 2% | -19% | -9 | -3 | · | · | · | · | ·
COc1ccccc1Nc1ccc2nonc2c1[N+](=O)[O-] | 1% | 0% | -12% | -6 | -2 | · | · | · | · | ·
CC1(C)OC2C(CO)OC(n3cnc4c(=S)nc[nH]c43)C2O1 (centres undefined) | 2% | 7% | 4.5µM* | -7 | -3 | -25%[38.3 µM] | ? | -4% | -2% | 1%
CCC(=O)Nc1ccc(NC(=S)Nc2ccccc2)cc1 | 6% | 3% | 4% | -18 | -6 | · | · | · | · | ·
COc1cc(/C=N\Nc2cc(=O)n(C)c(=O)n2C)ccc1O | -22% | 2% | -25% | 4 | 7 | · | · | · | · | ·
NS(=O)(=O)c1ccc(NC(=S)NCc2ccc(Cl)cc2)cc1 | 5% | 1% | 16µM* | -24 | -1 | -8%[10.4 µM] | -9% | -6% | 2% | 9%
CN(C)c1ncnc2c1NC1=C(S2)C(=NCCCC(=O)O)CC(C)(C)C1 | 5% | -2% | ? | -19 | -6 | -3%[38.3 µM] | -19% | -17% | -12% | -23%
COc1ccccc1N1CCN(/N=C/c2cc(OC)c(O)c(OC)c2)CC1 | 28% | -3% | -5% | 24 | 3 | · | · | · | · | ·
COc1ccc(C)cc1NC(=O)CCC(=O)Nc1nnc(C2CCCCC2)s1 | -6% | 8% | -2% | -11 | 1 | · | · | · | · | ·
Cc1ccc(-c2ccc(=O)n(CC(=O)NCc3ccc(F)cc3)n2)cc1 | · | 5% | 7% | 19 | -2 | · | · | · | · | ·
COc1ccc(CNc2ncc(-c3ccccc3)n2C)cc1 | -10% | 6% | 18µM* | · | 13 | -18% | 25% | 1% | 1% | 9%
CN1CCN(c2ccccc2NC(=O)c2ccccc2F)CC1 | -3% | 1% | 0% | 11 | -2 | · | · | · | · | ·
Cc1ccc(-n2nc3c(c2NC(=O)C(C)C)CS(=O)(=O)C3)cc1 | -6% | 0% | -5% | -6 | -2 | · | · | · | · | ·
CN1CCN(Cc2coc3c(Cl)cc(Cl)cc3c2=O)CC1 | 8% | -1% | 13µM* | · | 2 | -12% | -8% | 2% | 8% | -11%
N=C(N)SCc1cc(Cl)cc(Cl)c1O | -6% | · | · | · | · | · | · | · | · | ·
Cc1[nH]c2ccccc2c1/C=N/Nc1nncn1N | 1% | -1% | 13µM* | 112* | 55* | -12% | -19% | ? | ? | -27%
O=C(c1cc2c(s1)-c1ccccc1OC2)N1CCCC1 | -219% | -4% | -7% | 27 | 11 | · | · | · | · | ·
O=C(NC(=S)Nc1ccc(CN2CCOCC2)cc1)c1cccc(F)c1 | -13% | -2% | 11µM* | 25 | 22* | -11% | 7% | -4% | 9% | 7%
COc1ccc(S(=O)(=O)N2CCC(N3CCN(Cc4ccccc4)CC3)CC2)cc1 | · | -4% | 13µM* | -7 | -2 | 63% | -2% | 5% | 2% | 16%
